Reference: the supplement of paper PMC11732987, “Enantioselective OTUD7B fragment discovery through chemoproteomics screening and high-throughput optimisation” (Communications Chemistry, 2025)

Legend:
Experiment in all cases: log2 ratio of Biotin-Ahx-Ub-VS probe labelling (fragment/DMSO); higher = less target engagement (more negative = stronger competition), active = hit call of the paper (q ≤ 0.05, log2 ratio ≤ -1)
Details in all cases: compound concentration: 200 uM; treatment time: 3 h
[1] = molecular target: USP34 (UniProt Q70CQ2)
Summary of the method: (§1)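 Global-median-normalised Spectronaut label-free quantities were compared by unpaired t-test, and values are average log2 ratios of fragment over vehicle. Only proteins with ≥2 unique peptides were used. HEK293T lysate (495 µg per sample) was treated in triplicate with fragment at 200 µM or vehicle for 3 h and then with Biotin-Ahx-Ub-VS at 0.5 µM final for 1 h. Labelled DUBs were then NeutrAvidin-enriched, digested with LysC and trypsin, and run by diaPASEF LC-MS/MS.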

[2] = molecular target: T1, USP36 (UniProt Q9P275)
T1 sequence (whole entry): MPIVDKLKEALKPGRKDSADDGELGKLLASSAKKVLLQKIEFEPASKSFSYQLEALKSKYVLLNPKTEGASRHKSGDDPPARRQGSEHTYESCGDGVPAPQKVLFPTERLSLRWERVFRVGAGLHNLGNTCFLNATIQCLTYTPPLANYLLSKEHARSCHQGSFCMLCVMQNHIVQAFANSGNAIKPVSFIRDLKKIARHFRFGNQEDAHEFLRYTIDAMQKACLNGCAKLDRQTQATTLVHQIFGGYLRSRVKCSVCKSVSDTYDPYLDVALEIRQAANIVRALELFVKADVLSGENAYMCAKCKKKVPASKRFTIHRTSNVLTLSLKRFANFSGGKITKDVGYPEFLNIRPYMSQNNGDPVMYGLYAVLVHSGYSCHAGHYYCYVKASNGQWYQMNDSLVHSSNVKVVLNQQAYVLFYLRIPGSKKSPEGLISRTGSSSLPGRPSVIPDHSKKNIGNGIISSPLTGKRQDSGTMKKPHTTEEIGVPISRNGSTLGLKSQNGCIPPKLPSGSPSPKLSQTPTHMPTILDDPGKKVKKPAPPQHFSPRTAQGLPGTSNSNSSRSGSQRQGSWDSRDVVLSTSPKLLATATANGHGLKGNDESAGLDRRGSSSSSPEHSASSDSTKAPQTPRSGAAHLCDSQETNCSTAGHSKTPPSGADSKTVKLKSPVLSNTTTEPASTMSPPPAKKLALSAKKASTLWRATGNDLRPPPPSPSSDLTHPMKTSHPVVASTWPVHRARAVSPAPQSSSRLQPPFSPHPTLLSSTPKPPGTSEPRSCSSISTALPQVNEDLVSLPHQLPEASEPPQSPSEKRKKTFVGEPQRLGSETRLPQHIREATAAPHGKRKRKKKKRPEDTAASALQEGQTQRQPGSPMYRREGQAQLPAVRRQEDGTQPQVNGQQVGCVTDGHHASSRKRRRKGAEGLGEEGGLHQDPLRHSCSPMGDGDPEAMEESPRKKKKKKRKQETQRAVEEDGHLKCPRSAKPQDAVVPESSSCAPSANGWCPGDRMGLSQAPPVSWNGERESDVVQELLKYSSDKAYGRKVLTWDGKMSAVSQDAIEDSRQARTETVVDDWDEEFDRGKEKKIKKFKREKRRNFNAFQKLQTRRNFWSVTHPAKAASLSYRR
Summary of the method: as §1

[3] = molecular target: T2, USP38 (UniProt Q8NB14)
T2 sequence (whole entry): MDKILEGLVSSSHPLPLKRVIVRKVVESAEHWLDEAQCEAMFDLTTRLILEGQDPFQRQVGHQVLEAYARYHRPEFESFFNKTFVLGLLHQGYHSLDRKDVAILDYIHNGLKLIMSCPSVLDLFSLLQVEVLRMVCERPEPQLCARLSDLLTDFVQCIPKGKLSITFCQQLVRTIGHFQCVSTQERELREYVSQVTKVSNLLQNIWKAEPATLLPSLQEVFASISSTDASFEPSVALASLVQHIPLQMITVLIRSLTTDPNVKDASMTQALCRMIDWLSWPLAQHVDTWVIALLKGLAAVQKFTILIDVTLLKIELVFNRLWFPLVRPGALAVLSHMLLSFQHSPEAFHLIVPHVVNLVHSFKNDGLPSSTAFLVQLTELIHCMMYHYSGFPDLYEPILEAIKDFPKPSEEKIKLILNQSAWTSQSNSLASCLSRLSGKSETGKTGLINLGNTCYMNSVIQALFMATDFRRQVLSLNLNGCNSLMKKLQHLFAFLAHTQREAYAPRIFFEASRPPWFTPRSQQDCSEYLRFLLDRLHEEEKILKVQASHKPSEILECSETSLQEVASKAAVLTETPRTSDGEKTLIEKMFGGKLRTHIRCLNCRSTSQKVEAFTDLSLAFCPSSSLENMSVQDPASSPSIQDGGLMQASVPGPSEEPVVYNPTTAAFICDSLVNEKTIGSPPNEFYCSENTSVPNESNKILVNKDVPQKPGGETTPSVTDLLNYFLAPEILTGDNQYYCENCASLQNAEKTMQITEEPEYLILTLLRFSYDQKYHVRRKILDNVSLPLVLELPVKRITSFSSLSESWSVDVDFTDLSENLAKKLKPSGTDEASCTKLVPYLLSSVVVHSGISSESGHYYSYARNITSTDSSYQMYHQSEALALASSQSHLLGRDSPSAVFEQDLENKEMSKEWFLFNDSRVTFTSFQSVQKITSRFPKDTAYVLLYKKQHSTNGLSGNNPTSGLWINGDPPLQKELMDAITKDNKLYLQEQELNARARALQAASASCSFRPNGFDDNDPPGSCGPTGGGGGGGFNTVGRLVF
Summary of the method: as §1

[4] = molecular target: T3, USP39 (UniProt Q53GS9)
T3 sequence (whole entry): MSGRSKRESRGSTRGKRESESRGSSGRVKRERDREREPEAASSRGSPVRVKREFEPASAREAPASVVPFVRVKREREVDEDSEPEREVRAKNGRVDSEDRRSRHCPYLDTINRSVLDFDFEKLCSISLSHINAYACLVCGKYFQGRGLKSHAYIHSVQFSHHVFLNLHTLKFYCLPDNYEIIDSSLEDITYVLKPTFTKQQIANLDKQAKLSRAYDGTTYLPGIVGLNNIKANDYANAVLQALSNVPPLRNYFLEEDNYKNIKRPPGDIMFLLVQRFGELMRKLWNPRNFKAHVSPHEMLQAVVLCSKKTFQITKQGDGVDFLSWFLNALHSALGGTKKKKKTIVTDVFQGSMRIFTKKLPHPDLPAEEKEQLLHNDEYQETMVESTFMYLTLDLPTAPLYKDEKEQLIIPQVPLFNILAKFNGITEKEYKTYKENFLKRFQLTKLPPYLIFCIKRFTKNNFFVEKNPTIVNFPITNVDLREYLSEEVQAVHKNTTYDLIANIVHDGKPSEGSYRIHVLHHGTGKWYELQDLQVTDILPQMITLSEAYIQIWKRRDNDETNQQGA
Summary of the method: as §1

[5] = molecular target: T4, USP4 (UniProt Q13107)
T4 sequence (whole entry): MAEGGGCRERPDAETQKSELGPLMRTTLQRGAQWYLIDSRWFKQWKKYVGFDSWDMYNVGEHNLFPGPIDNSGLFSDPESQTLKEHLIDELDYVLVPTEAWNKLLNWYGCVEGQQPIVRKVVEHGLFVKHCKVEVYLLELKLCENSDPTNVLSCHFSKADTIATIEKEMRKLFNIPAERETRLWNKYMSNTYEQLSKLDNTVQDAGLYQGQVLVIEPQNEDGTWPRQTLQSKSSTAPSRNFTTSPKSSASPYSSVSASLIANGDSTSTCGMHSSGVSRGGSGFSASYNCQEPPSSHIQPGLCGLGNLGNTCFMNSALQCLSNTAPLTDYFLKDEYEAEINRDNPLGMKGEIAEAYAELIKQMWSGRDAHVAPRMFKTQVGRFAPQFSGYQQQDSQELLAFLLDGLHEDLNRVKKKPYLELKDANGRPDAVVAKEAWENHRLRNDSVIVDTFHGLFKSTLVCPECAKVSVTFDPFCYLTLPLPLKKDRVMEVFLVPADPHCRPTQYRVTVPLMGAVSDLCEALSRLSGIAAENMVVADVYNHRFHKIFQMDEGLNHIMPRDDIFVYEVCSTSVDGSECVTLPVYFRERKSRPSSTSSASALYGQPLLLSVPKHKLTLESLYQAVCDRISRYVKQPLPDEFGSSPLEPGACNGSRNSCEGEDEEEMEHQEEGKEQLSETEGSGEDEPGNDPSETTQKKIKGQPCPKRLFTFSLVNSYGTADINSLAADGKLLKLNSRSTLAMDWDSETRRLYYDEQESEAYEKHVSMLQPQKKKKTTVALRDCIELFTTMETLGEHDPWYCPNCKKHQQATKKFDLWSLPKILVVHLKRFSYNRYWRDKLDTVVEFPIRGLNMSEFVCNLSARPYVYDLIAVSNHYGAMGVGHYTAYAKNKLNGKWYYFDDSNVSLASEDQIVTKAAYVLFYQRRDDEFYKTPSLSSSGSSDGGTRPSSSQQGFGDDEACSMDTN
Summary of the method: as §1

Measured: log2 ratio of Biotin-Ahx-Ub-VS probe labelling

Chain of USP34 (Q70CQ2 whole entry, the tested form may be a part): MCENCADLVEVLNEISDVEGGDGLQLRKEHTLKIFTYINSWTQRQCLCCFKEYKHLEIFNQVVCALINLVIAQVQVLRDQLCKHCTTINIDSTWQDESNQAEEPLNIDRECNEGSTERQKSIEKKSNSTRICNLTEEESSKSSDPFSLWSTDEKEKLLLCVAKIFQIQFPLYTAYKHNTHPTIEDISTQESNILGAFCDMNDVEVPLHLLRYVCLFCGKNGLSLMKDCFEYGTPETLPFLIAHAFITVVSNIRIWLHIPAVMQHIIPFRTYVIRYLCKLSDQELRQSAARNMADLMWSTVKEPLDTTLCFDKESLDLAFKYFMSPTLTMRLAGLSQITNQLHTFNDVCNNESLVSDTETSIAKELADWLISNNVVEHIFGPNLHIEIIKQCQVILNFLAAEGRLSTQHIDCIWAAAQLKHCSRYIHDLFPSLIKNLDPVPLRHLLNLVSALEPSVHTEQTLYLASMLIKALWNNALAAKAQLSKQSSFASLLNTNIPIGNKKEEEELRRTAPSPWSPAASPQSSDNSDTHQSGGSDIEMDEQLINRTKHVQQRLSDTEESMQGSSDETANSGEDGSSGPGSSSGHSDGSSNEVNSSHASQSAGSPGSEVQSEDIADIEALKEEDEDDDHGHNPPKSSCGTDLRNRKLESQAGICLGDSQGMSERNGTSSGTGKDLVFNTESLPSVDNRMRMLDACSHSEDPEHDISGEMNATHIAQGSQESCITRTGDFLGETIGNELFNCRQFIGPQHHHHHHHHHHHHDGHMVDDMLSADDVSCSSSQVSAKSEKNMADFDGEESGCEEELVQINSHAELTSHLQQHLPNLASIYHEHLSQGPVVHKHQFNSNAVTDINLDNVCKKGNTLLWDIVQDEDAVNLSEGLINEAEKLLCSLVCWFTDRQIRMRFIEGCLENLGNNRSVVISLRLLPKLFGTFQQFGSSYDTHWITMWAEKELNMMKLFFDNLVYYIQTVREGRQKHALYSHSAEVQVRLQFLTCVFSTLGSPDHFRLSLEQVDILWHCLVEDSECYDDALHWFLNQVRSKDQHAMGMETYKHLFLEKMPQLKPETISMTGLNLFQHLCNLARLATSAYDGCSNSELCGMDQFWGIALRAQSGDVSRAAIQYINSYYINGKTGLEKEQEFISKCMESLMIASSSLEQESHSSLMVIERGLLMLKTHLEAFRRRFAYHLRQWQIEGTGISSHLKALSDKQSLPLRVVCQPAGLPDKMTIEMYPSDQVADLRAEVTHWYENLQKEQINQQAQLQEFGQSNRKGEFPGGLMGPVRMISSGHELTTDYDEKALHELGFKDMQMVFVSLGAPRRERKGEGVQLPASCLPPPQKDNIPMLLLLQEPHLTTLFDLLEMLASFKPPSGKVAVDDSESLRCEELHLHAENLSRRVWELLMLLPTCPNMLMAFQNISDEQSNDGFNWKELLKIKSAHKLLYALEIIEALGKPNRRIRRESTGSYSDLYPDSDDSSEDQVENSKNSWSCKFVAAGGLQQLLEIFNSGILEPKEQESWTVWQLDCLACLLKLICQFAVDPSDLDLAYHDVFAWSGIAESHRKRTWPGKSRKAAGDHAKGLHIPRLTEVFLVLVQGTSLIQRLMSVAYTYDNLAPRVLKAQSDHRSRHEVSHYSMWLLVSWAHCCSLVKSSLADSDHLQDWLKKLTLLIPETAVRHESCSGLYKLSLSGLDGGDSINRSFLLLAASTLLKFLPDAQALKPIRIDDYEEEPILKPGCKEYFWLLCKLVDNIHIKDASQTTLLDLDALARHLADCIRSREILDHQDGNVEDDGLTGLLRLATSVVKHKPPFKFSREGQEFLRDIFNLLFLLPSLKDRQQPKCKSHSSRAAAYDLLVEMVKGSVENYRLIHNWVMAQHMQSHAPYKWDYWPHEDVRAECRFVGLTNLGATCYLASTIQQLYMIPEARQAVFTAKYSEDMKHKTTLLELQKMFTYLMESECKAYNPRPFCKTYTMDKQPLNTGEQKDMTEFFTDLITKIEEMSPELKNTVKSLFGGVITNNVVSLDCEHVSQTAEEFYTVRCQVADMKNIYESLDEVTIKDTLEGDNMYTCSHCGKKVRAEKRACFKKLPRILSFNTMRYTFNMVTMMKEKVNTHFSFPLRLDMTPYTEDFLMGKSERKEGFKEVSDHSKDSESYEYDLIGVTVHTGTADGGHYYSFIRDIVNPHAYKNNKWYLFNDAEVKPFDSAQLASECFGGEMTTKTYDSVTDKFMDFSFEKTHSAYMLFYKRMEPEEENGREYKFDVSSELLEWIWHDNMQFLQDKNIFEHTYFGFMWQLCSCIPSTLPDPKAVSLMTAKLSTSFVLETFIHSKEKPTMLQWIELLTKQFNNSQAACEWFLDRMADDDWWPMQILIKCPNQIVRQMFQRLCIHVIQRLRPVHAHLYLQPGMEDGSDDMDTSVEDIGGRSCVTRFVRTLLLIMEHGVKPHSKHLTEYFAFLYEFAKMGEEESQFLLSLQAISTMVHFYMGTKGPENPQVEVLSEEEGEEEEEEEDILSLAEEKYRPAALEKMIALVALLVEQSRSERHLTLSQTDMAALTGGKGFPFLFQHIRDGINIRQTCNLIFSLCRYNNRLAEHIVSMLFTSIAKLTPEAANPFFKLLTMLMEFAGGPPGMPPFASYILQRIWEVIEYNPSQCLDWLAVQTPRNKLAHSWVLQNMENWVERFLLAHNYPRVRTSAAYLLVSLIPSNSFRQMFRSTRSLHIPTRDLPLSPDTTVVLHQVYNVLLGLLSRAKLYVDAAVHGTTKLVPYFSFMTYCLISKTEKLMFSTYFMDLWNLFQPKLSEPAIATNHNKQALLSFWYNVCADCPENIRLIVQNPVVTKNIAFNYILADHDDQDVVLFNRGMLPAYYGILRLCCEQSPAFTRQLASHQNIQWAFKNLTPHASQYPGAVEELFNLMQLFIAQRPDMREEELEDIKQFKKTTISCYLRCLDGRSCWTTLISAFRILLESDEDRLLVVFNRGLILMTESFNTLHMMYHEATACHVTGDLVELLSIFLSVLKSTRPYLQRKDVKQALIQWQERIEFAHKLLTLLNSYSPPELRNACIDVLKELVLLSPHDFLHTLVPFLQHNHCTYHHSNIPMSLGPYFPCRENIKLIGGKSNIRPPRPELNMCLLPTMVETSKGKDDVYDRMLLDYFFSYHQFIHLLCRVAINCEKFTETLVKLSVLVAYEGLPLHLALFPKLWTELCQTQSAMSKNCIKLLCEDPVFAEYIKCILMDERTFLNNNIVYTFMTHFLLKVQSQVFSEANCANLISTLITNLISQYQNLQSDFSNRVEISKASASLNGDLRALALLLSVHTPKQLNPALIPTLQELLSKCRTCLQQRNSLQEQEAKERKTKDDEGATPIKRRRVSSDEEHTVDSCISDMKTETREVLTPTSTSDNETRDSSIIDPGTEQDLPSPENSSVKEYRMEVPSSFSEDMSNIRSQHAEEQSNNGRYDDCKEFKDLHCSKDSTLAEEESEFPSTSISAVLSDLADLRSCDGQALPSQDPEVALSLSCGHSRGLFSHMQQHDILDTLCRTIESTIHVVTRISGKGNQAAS

O=C(CCl)Nc1ccc(Cl)c(F)c1
inactive: [1] -0.317 | [2] -0.136 | [3] -0.0529 | [4] 4.5e-05 | [5] -0.159
